The supplement of paper PMC10849652
The full data set covers some 7,900 targets. This sample favours those with a hit. About 0.6% of all pairs of compound and target were hits. Values without a mark were called inactive.

How the values were obtained:
Assay in all cases: log2 fold change, soluble protein after heating vs DMSO (PISA); higher = thermal stabilisation; K562 cells, 10 uM, 30 min; active = over 0.2 and 3.5 SD of the protein, either way, in both replicates (recomputed)
[1] = compound: CC[C@@H]1C(=O)N(C)c2cnc(Nc3ccc(C(=O)NC4CCN(C)CC4)cc3OC)nc2N1C1CCCC1
Outline: (§1)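 K562 cells at 2×10^6 cells/mL were exposed to 10 μM compound for 30 min, then aliquots were heated for 3 min across 48°C-58°C, pooled, and extracted in PBS containing 0.5% NP-40 at 4°C. The supernatant after 21,000xg for 90 min was taken as soluble protein and measured by TMTpro 16plex LC-MS/MS with channel sums equalised. Thermal stability is reported relative to control samples, with values from duplicates. Fold changes are given on a log2 scale.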

volasertib = compound: CC[C@@H]1C(=O)N(C)c2cnc(Nc3ccc(C(=O)N[C@H]4CC[C@H](N5CCN(CC6CC6)CC5)CC4)cc3OC)nc2N1C(C)C [volasertib]
Outline: as §1

[2] = compound: CC[C@H](C)N1C=C(C2=C(C=C(C=C21)C3=CN=C(C=C3)N4CCNCC4)C(=O)NCC5=C(C=C(NC5=O)C)C)C
Outline: as §1

epoxomicin = compound: CC[C@H](C)[C@@H](C(=O)N[C@@H]([C@@H](C)O)C(=O)N[C@@H](CC(C)C)C(=O)[C@]1(CO1)C)NC(=O)[C@H]([C@@H](C)CC)N(C)C(=O)C [epoxomicin]
Outline: as §1

[3] = compound: CCn1cc(-c2ccnc3[nH]c(-c4cccc(CN(C)C)c4)cc23)c(-c2ccc(NC(=O)N(C)C)cc2)n1
Outline: as §1

[4] = compound: CN(C)CC(=O)Nc1ccc2[nH]c(=O)c3ccccc3c2c1
Outline: as §1

[5] = compound: CN1CCC(CNc2ccc3ncc(-c4cccc(OC(F)(F)F)c4)n3n2)CC1
Outline: as §1

sotrastaurin = compound: CN1CCN(c2nc(C3=C(c4c[nH]c5ccccc45)C(=O)NC3=O)c3ccccc3n2)CC1 [sotrastaurin]
Outline: as §1

alvocidib = compound: CN1CC[C@H](c2c(O)cc(O)c3c(=O)cc(-c4ccccc4Cl)oc23)[C@H](O)C1 [alvocidib]
Outline: as §1

Tubastatin A = compound: CN1CCc2c(c3ccccc3n2Cc2ccc(C(=O)NO)cc2)C1 [Tubastatin A]
Outline: as §1

defactinib = compound: CNC(=O)c1ccc(Nc2ncc(C(F)(F)F)c(NCc3nccnc3N(C)S(C)(=O)=O)n2)cc1 [defactinib]
Outline: as §1

rucaparib = compound: CNCc1ccc(-c2[nH]c3cc(F)cc4c3c2CCNC4=O)cc1 [rucaparib]
Outline: as §1

encorafenib = compound: COC(=O)N[C@@H](C)CNc1nccc(-c2cn(C(C)C)nc2-c2cc(Cl)cc(NS(C)(=O)=O)c2F)n1 [encorafenib]
Outline: as §1

[6] = compound: COC(=O)[C@H](CCSC)NC(=O)C1=C(C=C(C=C1)NC[C@H](CS)N)C2=CC=CC=C2
Outline: as §1

[7] = compound: CCn1c(C(=O)N(C2CC2)C2CC2)cc2c3c(ncn3C)c(Nc3cc(C)n(C)n3)nc21
Outline: as §1

rosiglitazone = compound: CN(CCOC1=CC=C(C=C1)C[C@H]2C(=O)NC(=O)S2)C3=CC=CC=N3 (racemic) [rosiglitazone]
Outline: as §1

[8] = compound: CN1C2=C(C3=C1C(=O)N(N=C3)CC4=CC(=CC=C4)N)SC(=C2)S(=O)C
Outline: as §1

saracatinib = compound: CN1CCN(CCOc2cc(OC3CCOCC3)c3c(Nc4c(Cl)ccc5c4OCO5)ncnc3c2)CC1 [saracatinib]
Outline: as §1

[9] = compound: CNC(=O)C1=CC=CC=C1NC2=NC(=NC=C2Cl)NC3=C(C=C(C=C3)N4CCOCC4)OC
Outline: as §1

[10] = compound: CNc1nc(-c2ccc3c(N)n[nH]c3c2)cc(N2C[C@@H](C(=O)NC3CCCCC3)CC[C@H]2C)n1
Outline: as §1

UniProt Q02224, sequence (Q02224 whole entry, looked up): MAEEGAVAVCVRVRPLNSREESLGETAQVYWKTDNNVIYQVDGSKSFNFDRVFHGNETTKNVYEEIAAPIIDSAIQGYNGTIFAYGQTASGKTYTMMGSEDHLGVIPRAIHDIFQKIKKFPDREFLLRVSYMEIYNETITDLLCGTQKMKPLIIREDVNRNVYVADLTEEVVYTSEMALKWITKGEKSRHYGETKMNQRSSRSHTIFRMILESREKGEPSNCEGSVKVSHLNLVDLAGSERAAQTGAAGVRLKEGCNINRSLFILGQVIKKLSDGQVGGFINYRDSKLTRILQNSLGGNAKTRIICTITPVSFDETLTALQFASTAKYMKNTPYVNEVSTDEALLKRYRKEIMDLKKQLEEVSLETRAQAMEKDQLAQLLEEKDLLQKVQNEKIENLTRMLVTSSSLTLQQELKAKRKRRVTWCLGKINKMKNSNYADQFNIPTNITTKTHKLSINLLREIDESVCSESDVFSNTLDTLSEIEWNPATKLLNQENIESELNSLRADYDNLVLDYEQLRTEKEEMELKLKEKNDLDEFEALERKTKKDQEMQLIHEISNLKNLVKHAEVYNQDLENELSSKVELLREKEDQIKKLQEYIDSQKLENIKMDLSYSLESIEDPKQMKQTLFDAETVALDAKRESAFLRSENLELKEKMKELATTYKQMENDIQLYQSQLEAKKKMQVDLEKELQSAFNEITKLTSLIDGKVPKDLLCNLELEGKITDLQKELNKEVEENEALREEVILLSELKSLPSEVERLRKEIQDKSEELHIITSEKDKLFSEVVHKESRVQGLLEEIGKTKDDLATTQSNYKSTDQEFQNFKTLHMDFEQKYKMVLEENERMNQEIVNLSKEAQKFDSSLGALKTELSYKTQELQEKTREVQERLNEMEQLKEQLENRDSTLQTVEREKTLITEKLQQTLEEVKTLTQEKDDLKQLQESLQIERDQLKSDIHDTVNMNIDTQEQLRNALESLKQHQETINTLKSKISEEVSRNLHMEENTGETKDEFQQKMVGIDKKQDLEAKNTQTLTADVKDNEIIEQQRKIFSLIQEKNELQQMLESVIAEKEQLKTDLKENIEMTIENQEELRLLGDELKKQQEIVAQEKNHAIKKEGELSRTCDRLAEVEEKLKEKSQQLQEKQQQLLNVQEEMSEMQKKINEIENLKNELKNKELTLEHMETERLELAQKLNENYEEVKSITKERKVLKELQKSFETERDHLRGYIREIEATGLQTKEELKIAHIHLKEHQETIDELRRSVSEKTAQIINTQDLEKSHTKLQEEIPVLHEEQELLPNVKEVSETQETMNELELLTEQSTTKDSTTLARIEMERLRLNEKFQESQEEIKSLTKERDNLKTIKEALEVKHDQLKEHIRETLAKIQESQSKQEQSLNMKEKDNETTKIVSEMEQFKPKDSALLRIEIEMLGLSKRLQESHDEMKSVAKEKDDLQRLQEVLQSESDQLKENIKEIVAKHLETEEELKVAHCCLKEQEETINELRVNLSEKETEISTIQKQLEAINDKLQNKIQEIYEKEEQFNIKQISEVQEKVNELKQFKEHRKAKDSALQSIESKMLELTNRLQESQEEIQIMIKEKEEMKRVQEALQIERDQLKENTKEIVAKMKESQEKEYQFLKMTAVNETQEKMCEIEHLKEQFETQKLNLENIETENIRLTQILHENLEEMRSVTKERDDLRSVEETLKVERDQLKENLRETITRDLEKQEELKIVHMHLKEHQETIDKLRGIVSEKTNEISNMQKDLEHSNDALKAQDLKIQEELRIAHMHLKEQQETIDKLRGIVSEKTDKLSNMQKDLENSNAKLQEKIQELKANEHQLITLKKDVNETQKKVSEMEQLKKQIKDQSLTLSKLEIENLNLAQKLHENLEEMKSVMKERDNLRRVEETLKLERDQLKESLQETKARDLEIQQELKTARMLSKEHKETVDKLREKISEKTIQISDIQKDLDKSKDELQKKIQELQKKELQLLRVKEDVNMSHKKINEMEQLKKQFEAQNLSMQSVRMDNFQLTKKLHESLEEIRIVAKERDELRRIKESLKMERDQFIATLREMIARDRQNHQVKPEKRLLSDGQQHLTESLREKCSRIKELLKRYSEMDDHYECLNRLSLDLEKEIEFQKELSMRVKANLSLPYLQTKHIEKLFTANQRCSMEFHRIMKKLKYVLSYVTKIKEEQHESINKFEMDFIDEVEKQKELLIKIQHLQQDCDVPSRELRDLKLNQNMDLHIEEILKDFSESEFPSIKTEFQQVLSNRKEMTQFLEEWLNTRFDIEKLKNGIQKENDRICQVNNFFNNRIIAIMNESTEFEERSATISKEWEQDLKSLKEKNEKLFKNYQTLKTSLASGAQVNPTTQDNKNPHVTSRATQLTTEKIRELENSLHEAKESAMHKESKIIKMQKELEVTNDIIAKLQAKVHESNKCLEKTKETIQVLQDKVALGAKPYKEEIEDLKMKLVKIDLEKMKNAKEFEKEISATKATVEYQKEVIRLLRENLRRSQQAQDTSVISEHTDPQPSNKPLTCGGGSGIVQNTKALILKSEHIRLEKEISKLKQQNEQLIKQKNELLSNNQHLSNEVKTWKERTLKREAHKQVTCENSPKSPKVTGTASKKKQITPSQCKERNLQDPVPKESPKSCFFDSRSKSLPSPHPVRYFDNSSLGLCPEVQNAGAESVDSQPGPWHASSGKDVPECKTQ
UniProt Q9UIB8, sequence (Q9UIB8 whole entry, looked up): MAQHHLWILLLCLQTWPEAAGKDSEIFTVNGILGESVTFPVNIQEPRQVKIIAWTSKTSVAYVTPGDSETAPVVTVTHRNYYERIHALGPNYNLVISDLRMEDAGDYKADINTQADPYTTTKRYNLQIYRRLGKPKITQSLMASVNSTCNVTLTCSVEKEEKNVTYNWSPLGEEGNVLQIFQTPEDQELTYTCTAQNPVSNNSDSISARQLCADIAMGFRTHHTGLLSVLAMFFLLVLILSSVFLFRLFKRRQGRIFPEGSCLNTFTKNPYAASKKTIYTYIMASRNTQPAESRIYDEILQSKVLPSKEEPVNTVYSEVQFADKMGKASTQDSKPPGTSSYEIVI
UniProt P51795, sequence (P51795 whole entry, looked up): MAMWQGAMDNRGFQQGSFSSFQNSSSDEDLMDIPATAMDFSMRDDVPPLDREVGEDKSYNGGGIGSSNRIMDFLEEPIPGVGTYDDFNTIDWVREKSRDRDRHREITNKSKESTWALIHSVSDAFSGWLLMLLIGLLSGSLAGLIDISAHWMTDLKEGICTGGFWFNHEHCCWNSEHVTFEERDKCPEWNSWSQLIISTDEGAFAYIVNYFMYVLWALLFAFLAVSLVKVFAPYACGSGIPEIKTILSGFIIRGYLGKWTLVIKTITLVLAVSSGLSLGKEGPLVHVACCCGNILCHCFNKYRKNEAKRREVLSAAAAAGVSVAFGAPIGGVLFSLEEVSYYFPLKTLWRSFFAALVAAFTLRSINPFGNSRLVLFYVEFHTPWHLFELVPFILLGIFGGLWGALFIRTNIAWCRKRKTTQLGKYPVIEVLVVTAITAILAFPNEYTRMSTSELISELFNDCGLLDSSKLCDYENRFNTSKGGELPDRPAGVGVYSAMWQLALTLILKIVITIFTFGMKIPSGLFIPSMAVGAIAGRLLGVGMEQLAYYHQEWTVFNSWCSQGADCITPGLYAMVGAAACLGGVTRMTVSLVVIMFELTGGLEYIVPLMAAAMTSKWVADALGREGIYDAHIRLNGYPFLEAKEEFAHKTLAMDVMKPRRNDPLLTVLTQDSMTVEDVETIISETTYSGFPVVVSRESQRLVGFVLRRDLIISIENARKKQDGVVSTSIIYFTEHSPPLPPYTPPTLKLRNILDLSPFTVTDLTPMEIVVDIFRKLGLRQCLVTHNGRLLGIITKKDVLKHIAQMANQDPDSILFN
UniProt Q9HCH3, sequence (Q9HCH3 whole entry, looked up): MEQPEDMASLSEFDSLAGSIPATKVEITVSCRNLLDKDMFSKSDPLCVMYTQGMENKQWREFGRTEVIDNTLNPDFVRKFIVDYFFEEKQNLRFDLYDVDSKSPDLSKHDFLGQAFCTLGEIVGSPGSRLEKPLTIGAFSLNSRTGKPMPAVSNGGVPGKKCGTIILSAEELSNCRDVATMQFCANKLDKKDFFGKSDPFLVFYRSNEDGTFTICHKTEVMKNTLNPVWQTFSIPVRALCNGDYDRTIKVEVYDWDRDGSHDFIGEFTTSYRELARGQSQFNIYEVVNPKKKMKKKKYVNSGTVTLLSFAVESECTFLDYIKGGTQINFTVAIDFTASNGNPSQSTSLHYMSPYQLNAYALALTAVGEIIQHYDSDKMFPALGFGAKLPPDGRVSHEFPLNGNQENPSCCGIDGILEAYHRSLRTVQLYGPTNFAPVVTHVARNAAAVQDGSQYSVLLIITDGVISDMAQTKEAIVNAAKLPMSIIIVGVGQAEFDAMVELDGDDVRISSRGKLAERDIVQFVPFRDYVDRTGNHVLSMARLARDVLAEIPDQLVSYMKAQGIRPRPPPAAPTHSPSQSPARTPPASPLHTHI
UniProt Q96G28, sequence (Q96G28 whole entry, looked up): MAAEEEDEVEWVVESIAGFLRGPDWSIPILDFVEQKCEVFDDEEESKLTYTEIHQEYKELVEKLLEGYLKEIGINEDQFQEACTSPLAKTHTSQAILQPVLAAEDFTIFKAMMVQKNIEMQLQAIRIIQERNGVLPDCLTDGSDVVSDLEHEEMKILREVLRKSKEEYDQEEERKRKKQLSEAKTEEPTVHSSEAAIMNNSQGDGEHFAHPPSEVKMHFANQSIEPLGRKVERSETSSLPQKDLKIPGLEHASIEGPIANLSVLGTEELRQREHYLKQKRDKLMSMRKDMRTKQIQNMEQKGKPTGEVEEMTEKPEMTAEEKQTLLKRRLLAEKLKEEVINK
UniProt O75956, sequence (O75956 whole entry, looked up): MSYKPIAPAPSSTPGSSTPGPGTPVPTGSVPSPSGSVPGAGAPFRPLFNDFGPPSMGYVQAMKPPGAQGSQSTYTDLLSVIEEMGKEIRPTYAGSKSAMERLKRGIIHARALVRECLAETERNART
UniProt Q9P0B6, sequence (Q9P0B6 whole entry, looked up): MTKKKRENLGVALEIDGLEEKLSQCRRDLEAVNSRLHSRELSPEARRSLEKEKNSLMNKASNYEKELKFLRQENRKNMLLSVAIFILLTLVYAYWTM

Row | Target | log2 fold change [1] | log2 fold change (volasertib) | log2 fold change [2] | log2 fold change (epoxomicin) | log2 fold change [3] | log2 fold change [4] | log2 fold change [5] | log2 fold change (sotrastaurin) | log2 fold change (alvocidib) | log2 fold change (Tubastatin A) | log2 fold change (defactinib) | log2 fold change (rucaparib) | log2 fold change (encorafenib) | log2 fold change [6] | log2 fold change [7] | log2 fold change (rosiglitazone) | log2 fold change [8] | log2 fold change (saracatinib) | log2 fold change [9] | log2 fold change [10]
1 | CNN1 (UniProt P51911) | -0.049 | -0.066 | -0.066 | -0.015 | -0.403 | -0.007 | -0.192 | 0.15 | -0.115 | 0.126 | -0.028 | 0.102 | -0.046 | 0.043 | – | – | – | – | – | –
2 | CCDC167 (UniProt Q9P0B6) | 0.069 | -0.12 | -0.029 | 0.019 | 0.13 | – | 0.033 | -0.018 | 0.061 | -0.063 | – | 0.021 | -0.037 | – | -0.011 | -0.084 | -0.095 | -0.05 | -0.006 | 0.104
3 | CDK8 (UniProt P49336) | 0.096 | -0.039 | – | -0.098 | -0.236 | -0.044 | 0.356 | 0.074 | 0.66 (active) | -0.1 | -0.059 | 0.192 | -0.002 | 0.064 | 0.027 | -0.02 | -0.025 | -0.006 | 0.053 | 0.018
4 | CAB39L (UniProt Q9H9S4) | -0.134 | -0.054 | – | 0.018 | 0.161 | -0.169 | 0.072 | -0.213 | – | 0.056 | -0.09 | 0.003 | -0.144 | 0.043 | 0.008 | 0.107 | -0.047 | 0.043 | 0.049 | 0.015
5 | CFAP36 isoform 2 (UniProt Q96G28) | -0.159 | -0.433 (active) | – | -0.017 | 0.048 | 0.005 | -0.049 | -0.023 | -0.132 | 0.116 | 0.13 | 0.064 | 0.053 | 0.05 | 0.077 | 0.06 | 0.051 | -0.01 | 0.1 | -0.058
6 | CDK2AP2 (UniProt O75956) | 0.078 | – | -0.04 | 0.137 | – | – | – | – | -0.048 | – | – | 0.134 | -0.038 | – | 0.074 | -0.002 | – | – | -0.092 | –
7 | COX17 (UniProt Q14061) | – | – | 0.044 | 0.504 | -0.154 | -0.051 | 0.055 | -0.023 | -0.101 | -0.113 | -0.072 | – | – | 0.147 | -0.097 | – | -0.146 | -0.092 | -0.008 | 0.023
8 | CCNL1 (UniProt Q9UK58) | – | – | – | – | – | – | – | – | – | – | – | – | – | – | -0.078 | – | – | – | -0.179 | –
9 | CD84 (UniProt Q9UIB8) | – | – | – | -0.009 | – | – | – | -0.144 | -0.111 | -0.039 | – | – | – | – | 0.111 | – | -0.077 | -0.012 | -0.119 | 0.56 (active)
10 | CSNK1D (UniProt P48730) | – | -0.133 | 0 | 0.026 | – | -0.019 | 0.315 | -0.038 | 0.063 | 0.039 | 0.045 | 0.032 | 0.06 | -0.012 | -0.088 | -0.062 | 0.15 | -0.047 | 0.111 | -0.038
11 | CA1 (UniProt E5RIF9) | – | – | – | 0.132 | – | -0.037 | – | – | – | -0.178 | -0.09 | – | – | -0.129 | – | -0.083 | -0.056 | 0.272 | – | 0.093
12 | CLPTM1L (UniProt G5E9Z2) | – | – | -0.055 | 0.247 | 0.116 | 0.117 | 0.052 | -0.288 | 0.051 | -0.109 | 0.002 | – | – | -0.029 | – | 0.189 | – | – | – | –
13 | CD68 (UniProt P34810) | – | – | – | – | – | – | – | -0.031 | – | – | – | – | – | – | 0.091 | 0.104 | – | – | 0.043 | –
14 | CENPE (UniProt Q02224) | – | 0.137 | – | – | -0.039 | -0.061 | 0.192 | -0.19 | -0.385 | 0.091 | -0.056 | – | – | 0.198 | -0.079 | 0.03 | -0.255 | 0.318 | -0.277 | 0.399
15 | CLCN5 isoform 2 (UniProt P51795) | -0.299 | – | 0.151 | – | 0.172 | 0.046 | -0.267 | – | -0.032 | -0.006 | -0.033 | 0.097 | 0.075 | -0.025 | 0.002 | – | 0.098 | -0.001 | 0.009 | -0.116
16 | CCNDBP1 (UniProt O95273) | 0.088 | – | 0.133 | – | -0.036 | -0.094 | -0.048 | -0.209 | -0.007 | 0.001 | -0.107 | -0.002 | 0.062 | -0.027 | -0.045 | 0.032 | 0.013 | 0.078 | 0.115 | -0.04
17 | CRYM-AS1 (UniProt A6NIL9) | -0.04 | – | 0.233 | -0.107 | -0.029 | 0.089 | -0.714 (active) | -0.041 | 0.063 | 0.119 | -0.065 | -0.356 | 0.024 | -0.078 | 0.104 | -0.068 | 0.04 | -0.092 | -0.347 | 0.103
18 | CPNE5 (UniProt Q9HCH3) | – | – | – | – | – | – | – | – | 0.134 | 0.082 | – | – | – | – | 0.132 | – | – | – | 0.049 | –
19 | CHST10 (UniProt O43529) | – | -0.146 | 0.002 | -0.019 | -0.021 | – | -0.108 | -0.01 | -0.106 | -0.037 | – | – | – | – | -0.043 | 0.081 | – | – | 0.035 | –
20 | CARD9 (UniProt Q9H257) | – | – | – | – | – | – | – | – | – | – | – | – | – | – | -0.103 | – | – | – | 0.388 | –
21 | CSNK1A1 isoform 3 (UniProt P48729) | – | -0.224 | – | – | – | – | – | – | – | – | – | – | – | – | – | -0.005 | – | – | – | –
22 | CRMP1 isoform 2 (UniProt Q14194) | – | – | 0.2 | – | -0.198 | -0.072 | 0.038 | 0.107 | -0.052 | 0.025 | -0.149 | – | – | 0.025 | -0.303 | 0.047 | -0.25 | -0.059 | 0.024 | -0.041
23 | CRTC3 (UniProt Q6UUV7) | – | 0.051 | – | 0.094 | – | -0.117 | – | 0.044 | -0.051 | -0.109 | 0.025 | – | – | -0.06 | – | 0.148 | – | – | – | –
24 | CCDC187, A0A1W2PQX5 | – | – | 0.012 | 0.085 | -0.03 | – | -0.029 | – | – | – | – | – | – | – | – | – | – | – | – | –
25 | CASK (UniProt O14936) | – | – | – | – | – | – | – | – | – | – | – | – | – | – | -0.086 | – | 0.014 | -0.068 | -0.064 | -0.009
26 | CCNC (UniProt P24863) | – | – | – | 0.035 | -0.178 | -0.011 | 0.4 (active) | -0.057 | 0.6 (active) | – | -0.047 | – | – | 0.001 | 0.031 | -0.022 | 0.032 | 0.057 | 0.008 | -0.028
27 | CRTC1 isoform 2 (UniProt Q6UUV9) | – | 0.211 | – | -0.062 | 0.034 | -0.069 | 0.101 | 0.011 | – | -0.009 | -0.021 | – | – | 0.009 | -0.164 | 0.065 | -0.153 | -0.026 | -0.101 | -0.062
